The sequences below were run against CD40 (assay: pooled miR-30 sensor sort-seq; sequence = guide strand). Details: shRNA.
TTCTTCACAGGTGCAGATGGTG gave a sensor-assay potency score (higher = more potent) of -0.762. TATTGGTTGGCTTCTTGGCCAC gave a sensor-assay potency score (higher = more potent) of -0.723. With ATTAGGTACTGTTTTTCTCTGC the sensor-assay potency score (higher = more potent) was -0.104. Work on AACCCCTGTAGCAATCTGCTTG yielded a sensor-assay potency score (higher = more potent) of -0.675. TCCGTTTCAGTGAACTCTGTGC was tested, and the sensor-assay potency score (higher = more potent) was -0.4. Work on TTTCAGTGAACTCTGTGCAGTC yielded a sensor-assay potency score (higher = more potent) of 0.172. In the case of TGGTTCTGGATGGACAGCGGTC, the sensor-assay potency score (higher = more potent) is reported as -1.56. In the case of TTTGATAAAGACCAGCACCAAG, the sensor-assay potency score (higher = more potent) is reported as -1.36. In the case of TGACTGTTTATTAGGTACTGTT, the sensor-assay potency score (higher = more potent) is reported as -0.925. TTTTCTCTGCATGCAGTGGGTG was tested, and the sensor-assay potency score (higher = more potent) was -0.932. TCACTCACCAGTTTCTGTCCTG gave a sensor-assay potency score (higher = more potent) of 0.175. With TCTCCTGCACTGGAGCAGCAGT the sensor-assay potency score (higher = more potent) was -1.54. In the case of TTGGCATCCATGTAAAGTCTCC, the sensor-assay potency score (higher = more potent) is reported as -0.501. AAGAACAGCACTGACTGTTTAT showed a sensor-assay potency score (higher = more potent) of -1.08. TTCTGAGGTGCCCTTCTGCTGG showed a sensor-assay potency score (higher = more potent) of -1.42. In the case of TATTAGGTACTGTTTTTCTCTG, the sensor-assay potency score (higher = more potent) is reported as -0.885. TTTTTCTCTGCATGCAGTGGGT was tested, and the sensor-assay potency score (higher = more potent) was -0.914. TTCCGTTTCAGTGAACTCTGTG was tested, and the sensor-assay potency score (higher = more potent) was 0.749. With TACAGTGCCAGCCTTCTTCACA the sensor-assay potency score (higher = more potent) was -1.17. TTGGTCTCACAGCTTGTCCAAG was tested, and the sensor-assay potency score (higher = more potent) was -1.27. ACAAAGAACAGCACTGACTGTT gave a sensor-assay potency score (higher = more potent) of 0.0373. TGTAGCAATCTGCTTGACCCCA was tested, and the sensor-assay potency score (higher = more potent) was -0.6. With TAGCAATCTGCTTGACCCCAAA the sensor-assay potency score (higher = more potent) was -1.28.

These sequences were tested against CD48 in the same assay as above. Details: shRNA.
For TGTAGTTTACAGACTCGCCAGG, the sensor-assay potency score (higher = more potent) was -0.895. With TATACAGTCTCTGTCCTGGTGA the sensor-assay potency score (higher = more potent) was -0.4. With TTCAGAGTCACGTTGCTGCCGG the sensor-assay potency score (higher = more potent) was -0.426. Work on TTAGATTTTCTGGAATCCCATT yielded a sensor-assay potency score (higher = more potent) of -1.01. TTCTTGCTCATTCCCAGTCTTT showed a sensor-assay potency score (higher = more potent) of -1.11. In the case of TGATCTTCCATTCTTGCTCATT, the sensor-assay potency score (higher = more potent) is reported as -1.23. TTCAAGCACACTGTTCTGGAGC gave a sensor-assay potency score (higher = more potent) of -0.656. TAATTCAGCAGCATGCTTCTGG was tested, and the sensor-assay potency score (higher = more potent) was 0.539. In the case of TACTAGAAAACAACAAAGGGAT, the sensor-assay potency score (higher = more potent) is reported as -0.0806. TTGCTGCTCACAGAATTGCTGA showed a sensor-assay potency score (higher = more potent) of -0.332. TTGGCAAGTATAACACCTGGAG was tested, and the sensor-assay potency score (higher = more potent) was -0.157. Sequence TATCACACATGACAGTTTCAAA has a sensor-assay potency score (higher = more potent) of -1.19. ATGTGTATCTCTATATCTCTGT gave a sensor-assay potency score (higher = more potent) of -0.19. For TCAATTTTGATGACAGGCTTGG, the sensor-assay potency score (higher = more potent) was 0.186. For TTCTACAATCTTCTGGTCGAAA, the sensor-assay potency score (higher = more potent) was -0.694.

— the OligoGym collection
Also: reference of the scale not given here.
